Measured values: PubChem BioAssay (NCI)
About 83,000 compounds went through this panel and 20% of them were active in at least one assay; those are over-represented in the sample as a whole.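 How to read the values: 0–100, growth inhibition (40 = 60% inhibited); 0, no net growth; -100 to 0, cell death (-40 = 40% of starting cells died; -100 = all dead).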 Unmarked numbers belong to inactive results. Active and inactive are the calls of the source. The calls were made as follows: active = growth percent below 10; inactive = the rest.

Test system: MDA-MB-231 breast
Test: NCI-60 one-dose screen, 48 h (100 = growth as untreated, 0 = no growth, -100 = all killed)
Conditions: 10 µM unless noted

Row | Structure (SMILES) | growth
1 | O=NN(Cc1cccnc1)C(=O)NC1CCCCC1 | 127%
2 | FC(F)(F)c1cccc(CNC2CCN(CCc3ccccc3)CC2)c1 | 66.5%
3 | COc1ccc(CCN2C(=O)/C(=C/c3ccc(C4Oc5ccccc5C5CC(c6cccc(OC)c6)=NN54)cc3)SC2=S)cc1 (centres undefined) | 101%
4 | COc1cc(-c2c3c(cn2S(=O)(=O)c2ccccc2)-c2nc(N)sc2CC3)cc(OC)c1OC | 19.3%
5 | CCC1=C[C@@H]2CN(C1)Cc1c([nH]c3ccccc13)[C@@](C(=O)OC)(c1cc3c(cc1OC)N(C)[C@H]1[C@@](O)(C(=O)OC)[C@H](OC(C)=O)[C@]4(CC)[C@@H]5C[C@@H]5CN5CC[C@]31[C@@H]54)C2 | -45.4% (active)
6 | O=C(O)CCCN1C(=O)C2C3CCC(C3)C2C1=O (centres undefined) | 130%
7 | CCOC(=O)CSc1c(-c2ccccc2)c2cc(Cl)ccc2[nH]c1=O | 104%
8 | COc1ccc(C2C3=C(COC3=O)N(CCO)c3cc4c(cc32)CCC4)cc1 (centres undefined) | 70.9%
9 | Cc1c(C(=O)OCCO)cc(-c2ccc(Cl)cc2)n1-c1ccc(Cl)cc1Cl | 74.2%
10 | NC1C(N)C(N)C1N (centres undefined) | 94.2%
11 | Oc1[nH]c2ccccc2c1N=Nc1nnc2n1N=C(c1ccccc1)CS2 | 88.6%
12 | O=NN(C(=O)NC1CCC(C(=O)O)CC1)C1CCC(C(=O)O)CC1 (centres undefined) | 103%
13 | Nc1ccc(-c2nn3c(CCC(=O)c4nc5ncccc5[nH]4)nnc3s2)c(O)c1 | 71.2%
14 | CCOc1ccc2c(c1)CN(Cc1ccc(Cl)cc1)CO2 | 35.2%
